Measurements published in PubChem BioAssay (Tox21).
Several values for one entry are separate records, joined by “and”; a condition that tells them apart may be missing. Equal values may be shown once. Records with an inconclusive call do not appear. A call without a number means that no potency is given here. Some compounds were tested as several samples or in several runs, with calls that do not always agree. Activity calls are given as the source filed them. The call rests on the fitted dose curve.

target: Acetylcholinesterase (Homo sapiens) (UniProt P22303); test: Acetylcholinesterase (AChE) small molecule antagonists: fluorescence cell-based qHTS assay (AID 1347398); conditions: SH-SY5Y cells; Potency: AChE activity; series mostly up to 115 µM; activity change, negative = inhibition: at the top concentration; further: nearly all actives have a fitted effect of over 50% in size
Text: National Center for Advancing Translational Sciences [NCATS]
Division of Preclinical Innovation [DPI]
U.S. Environmental Protection Agency [EPA]
National Institutes of Environmental Health Sciences [NIEHS]
National Toxicology Program [NTP]
U.S. Food and Drug Administration [FDA]
Acetylcholinesterase (AChE) is the primary cholinesterase in the body that hydrolyzes a key neurotransmitter, acetylcholine. Inhibition of AChE activity can lead to neurotoxicity. Known inhibitors of AChE include organophosphorous pesticides (OP), chemical warfare agents, drugs, and various phytochemicals.
A homogenous cell-based assay using Amplitetrade mark Fluorimetric Acetylcholinesterase Assay Kit *Green Fluorescence* (AAT Bioquest, Sunnyvale, CA) was used to evaluate the chemicals in the Tox21 10K library that inhibit AChE activity. The assay uses Thiolite Green to quantify the thiocholine produced from the hydrolysis of acetylthiocholine by AChE from the SH-SY5Y cells. AChE can hydrolyze acetylthiocholine to create thiocholine. Thiolite Green is fluorescent when reacting with thiocholine. It has spectral properties similar to those of fluorescein. The fluorescence intensity of Thiolite Green is used to measure AChE activity. Its signal can be easily read by a fluorescence microplate reader at Ex/Em = 490/520 nm.
Tox21 Assay Protocol Summary:
For cell-based AChE assay, 2,000 SH-SY5Y cells in 4 uL/well were dispensed into black, clear-bottom 1536-well plates using a Multidrop Combi (Thermo Scientific) dispenser. The assay plates were incubated overnight at 37 C to allow cells to attach to the wells, followed by the transfer of 23 nL compound or DMSO (vehicle control) by a Pintool station (Wako Automation, CA). The plates were incubated for 30 min at 37 C and 5% CO2, followed by the addition of 4 uL of detection cocktail solution (ThioliteGreen, acetylthiocholine) into each well using Flying Reagent Dispenser (Beckman Coulter, CA) and then following 40 min incubation at room temperature. Fluorescent intensity (Ex/Em = 490/520 nm) was measured using an Envision plate reader (PerkinElmer, MA).
Potency means the concentration at half of the fitted maximal effect.

Chain of Acetylcholinesterase (Homo sapiens) (P22303 whole entry, looked up): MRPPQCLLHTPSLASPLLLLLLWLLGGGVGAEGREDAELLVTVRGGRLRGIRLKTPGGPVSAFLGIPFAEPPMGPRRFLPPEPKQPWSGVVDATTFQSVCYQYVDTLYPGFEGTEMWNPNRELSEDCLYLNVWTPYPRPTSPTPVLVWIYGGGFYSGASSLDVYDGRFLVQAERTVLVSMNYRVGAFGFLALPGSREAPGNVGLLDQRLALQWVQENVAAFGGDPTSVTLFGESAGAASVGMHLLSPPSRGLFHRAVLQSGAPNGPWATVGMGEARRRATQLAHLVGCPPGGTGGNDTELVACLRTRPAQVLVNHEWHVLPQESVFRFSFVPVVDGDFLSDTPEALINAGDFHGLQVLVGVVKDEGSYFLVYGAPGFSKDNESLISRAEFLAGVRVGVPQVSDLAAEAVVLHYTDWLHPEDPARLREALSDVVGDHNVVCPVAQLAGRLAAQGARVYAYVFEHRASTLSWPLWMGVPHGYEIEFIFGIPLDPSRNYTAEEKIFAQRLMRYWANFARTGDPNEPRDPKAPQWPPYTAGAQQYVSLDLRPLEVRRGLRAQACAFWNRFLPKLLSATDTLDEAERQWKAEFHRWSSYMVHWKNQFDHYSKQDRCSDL

Structure (SMILES)	Potency	activity change, negative = inhibition
O=NN1CCOCC1	inactive	
CC[n+]1c(-c2ccccc2)c2cc(N)ccc2c2ccc(N)cc21	31.6 µM (active) and 12.3 µM (active)	
CCCCCCCCCCCCCl	inactive	
CCCCCCCCCc1ccc(O)cc1	inactive	
O=P(OCCCl)(OCCCl)OCCCl	inactive	
CNC(=O)Oc1cccc2c1OC(C)(C)C2	289 nM (active) and 126 nM (active)	
CC1(C)C(C(=O)OC(C#N)c2cccc(Oc3ccccc3)c2)C1(C)C (stereo not given)	inactive	
C=C(C)C#N	inactive	
CCOP(=O)(O)OCC (tested in a mixture with another compound)	inactive and 39.6 µM (active)	
C[C@]12CC[C@H]3[C@@H](CCC4=CC(=O)CC[C@@H]43)[C@@H]1CC[C@@H]2O	inactive	
CC(C)(O)C#N	inactive	
ClCc1ccccn1	inactive	
CN(C)c1ccccc1	inactive	
ClCC(Cl)CCl	inactive	
CC1(C)Cc2cccc(O)c2O1	inactive	
c1ccc2c(c1)Nc1ccccc1S2		0.478% [at 53.7 µM] (inactive)
O=S(=O)(O)C(F)(F)C(F)(F)C(F)(F)C(F)(F)C(F)(F)C(F)(F)C(F)(F)C(F)(F)F	inactive	
CS(=O)(=O)NC(=O)c1cc(Oc2ccc(C(F)(F)F)cc2Cl)ccc1[N+](=O)[O-]	inactive	
CCCCOCCOC(C)=O	inactive	
CCCCCCCC[N+](C)(CCCCCCCC)CCCCCCCC	63.2 µM (active) and inactive and 79.6 µM (active)	

Structure (SMILES)	Potency	activity change, negative = inhibition
Cc1ccc(N=CN(C)C=Nc2ccc(C)cc2C)c(C)c1	inactive	
CC(C)(c1ccc(OCC2CO2)cc1)c1ccc(OCC2CO2)cc1 (stereo not given)	inactive	
COP(=O)(NC(C)=O)SC (stereo not given)	inactive	
CCC/C=N/O	8.6 µM (active) and inactive	
N#CCCCCC#N	inactive	
CCCCOCC1CO1 (stereo not given)	899 nM (active) and inactive	
COc1ccc(O)c(C(C)(C)C)c1	inactive	
N#Cc1nn(-c2c(Cl)cc(C(F)(F)F)cc2Cl)c(N)c1S(=O)C(F)(F)F (stereo not given)	inactive	
C[N+](C)(C)CC(=O)O	inactive	
Nc1ccc([N+](=O)[O-])cc1N		-10.3% (inactive)
O=C1C(Cl)=C(Cl)C(=O)c2ccccc21	11.3 µM (active) and 25.2 µM (active)	
Nc1ncn[nH]1		-0.197% (inactive)
CCOP(=S)(OCC)SCSC(C)(C)C	inactive	
N#Cc1cccnc1	inactive	
C[C@]12CCC(=O)C=C1CC[C@@H]1[C@@H]2CC[C@@]2(C)[C@H]1CC[C@]2(C)O	inactive	
CCCCOC(=O)COC(=O)c1ccccc1C(=O)OCCCC	inactive	
Clc1ccc(C(Cl)(Cl)Cl)cc1	inactive	
C[N+](C)(C)CC(=O)[O-]	inactive	
C[N+](C)(C)C	inactive	
[CH3][Sn]([Cl])([Cl])[Cl]	inactive	
